Screening results: PubChem BioAssay, several laboratories
BaF3 parental: parental Ba/F3 viability inhibition as JAK2V617F counter-screen. CellTiter-Glo ATP luminescence. inhibition, % at 5.6 µM. 1.1% of 220,000 active. AID 1486;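 active = inhibition above a per-campaign cutoff, the mean inhibition of all tested compounds plus 3 SD, cut at about 27% in these data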
Ba/F3 V617F tox: lowers viability of Ba/F3 cells expressing EpoR and JAK2V617F; ATP luminescence; inhibition, % at 5.6 µM; 1.1% of 220,000 active; AID 1446;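 active = inhibition above the campaign mean plus 3 SD over all tested compounds, cut at about 24% in these data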;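 note: cytokine-independent growth of Ba/F3 cells driven by EpoR plus mutant JAK2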
APP transl inh: APP translation inhibition | inhibition, % at 2 µM | AID 1285 | SH-SY5Y APP 5'UTR-luciferase reporter, luminescence | 0.82% of 190,000 active;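 active = inhibition above a set limit, derived from the sample mean plus 3 SD, cut at about 45% in these data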
aSyn 5UTR inh: MLPCN primary screen, SNCA 5' untranslated region; alpha-synuclein 5'UTR reporter, inhibitor activity; inhibition, % (tested at 7.5 µM); 0.82% of 300,000 active; AID 1813; in the data active = inhibition above about 60%;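 note: H4 neuroglioblastoma cells stably carrying SNCA 5'UTR luciferase fusion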
IEC-6 cytotox: kills IEC-6 intestinal cells in KLF5 counter-screen. IEC-6 cytotoxicity, luminescence viability. inhibition, % at 5 µM. 0.78% of 290,000 active; in the data active = inhibition above about 22%
KLF5 inhibitor: kruppel-like factor 5 inhibition; 0.23% of 290,000 active; inhibition, % at 5 µM; DLD-1 KLF5 promoter-luciferase reporter, luminescence;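 active = inhibition above a per-plate limit of that plate's mean compound inhibition plus 3 SD, cut at about 60% in these data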;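 note: higher means less KLF5 promoter-driven luciferase light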
Of the large screens only hits and unclear results are named; the others gave an inactive call. Hits are enriched below; roughly 2.2% of the tested compounds scored in any of these assays.

C/C(=N\NC(=O)CCCNc1ccc(C)cc1)c1ccccn1	aSyn 5UTR inh 78.3
NC(CO)c1cn([C@@H](CCC(=O)O)C(=O)N2CCNCC2)nn1 (some centres not stated)	none
COc1ccc(C(=O)NCC(=O)NCC(=O)OCC(=O)c2ccc(Br)cc2)cc1	none (no result: BaF3 parental, Ba/F3 V617F tox, APP transl inh)
O=C(O)COc1ccc(/C=C/C(=O)c2ccc(C3CCCCC3)cc2)cc1	none (no result: BaF3 parental, Ba/F3 V617F tox, APP transl inh)
Cc1ccc(Cl)c(NC(=O)COC(=O)c2ccccc2C(=O)c2ccc(Cl)c([N+](=O)[O-])c2)c1Cl	APP transl inh 52.5
O=C1C(C=NCc2ccncc2)=C(O)c2ccccc21	none
NS(=O)(=O)c1ccc(N=Nc2c(O)ccc3ccccc23)cc1	none
Cc1ccc(-c2nn3cnnc3c3ccccc23)cc1C	aSyn 5UTR inh 64
CCOC(=O)C1CCN(C(=O)CCc2c(C)nc3cc(-c4ccccc4)nn3c2C)CC1	aSyn 5UTR inh 66.5
CN(C)c1nccc(N(Cc2ccccc2)Cc2ccccc2)c1C#N	none (no result: aSyn 5UTR inh)
O=C(Cn1ncc(Cl)c(Cl)c1=O)N1CCOCC1	none
CC[N+](CC)(CC#Cc1ccccc1)CC(=O)c1ccc(Cl)cc1	none
O=C(O)CC(NC(=O)C12CC3CC(CC(C3)C1)C2)c1cc([N+](=O)[O-])ccc1Cl (configuration not stated)	none
O=S(=O)(c1ccc(F)cc1)c1snnc1-c1ccccc1	BaF3 parental 67.5, Ba/F3 V617F tox 60.8, APP transl inh 92.7
CCOc1[nH]n(-c2ccc(Cl)cc2)c(=O)c1C=NCc1cccnc1	none
CC1(C)CC(=O)C(C(=S)Nc2ccc(F)cc2)=C(NCCN2CCOCC2)C1	none
CC(=O)n1cc(/C=N/NC(=O)c2sc(C)nc2C)c2ccccc21	none
COc1ccc(NC(=O)c2cccc(Oc3ccccc3)c2)cn1	none (no result: BaF3 parental, Ba/F3 V617F tox, APP transl inh)
C=C(C)CSc1nc2sc3c(c2c(=O)n1C1CCCCC1)CCN(C)C3	BaF3 parental 54, Ba/F3 V617F tox 51 (no result: APP transl inh)
Cc1[nH][nH]c(=O)c1C=Nc1ccc(C(F)(F)F)cc1	APP transl inh 77
O=C1CC(c2ccccc2Br)c2cc3c(cc2N1)CCC3 (configuration not stated)	none
Cc1cc(C(=O)COc2ccccc2C(N)=O)c(C)n1CC1CCCO1 (configuration not stated)	BaF3 parental 62.1, Ba/F3 V617F tox 45.1
O=C(NCCCCNC(=O)c1c(F)c(F)c(F)c(F)c1F)c1c(F)c(F)c(F)c(F)c1F	none
O=C(O)c1ccccc1C(=O)Nc1ccc(Oc2ccc3ccccc3c2)cc1	BaF3 parental 38.0, Ba/F3 V617F tox 45.5
CCOC(=O)C1CCCN(C(=O)c2ccc(C)c([N+](=O)[O-])c2)C1 (configuration not stated)	none
NC(=O)Nc1ccc(Nc2ccccc2)cc1	none (no result: APP transl inh)
CCC(=O)N/C(N)=N/c1nc(C)c2cc(OC)ccc2n1	BaF3 parental 27
Cc1ccc(-c2nc3cc(N)ccc3o2)cc1	none
Cc1cccc(NC(=S)N/N=C/c2c[nH]c3ccccc23)c1	APP transl inh 86
COc1ccc(C(=O)Nn2c(SCc3cccc([N+](=O)[O-])c3)nc3ccccc3c2=O)cc1	aSyn 5UTR inh 66
O=C(Oc1ccc(Br)cc1C(=S)N1CCCCC1)c1cc([N+](=O)[O-])cc([N+](=O)[O-])c1	APP transl inh 50
O=S(=O)(c1cccc(C(F)(F)F)c1)N1CCN(C(=S)NC2CC2)CC1	none
CCn1c(N)nc2c1c(=O)n(C)c(=O)n2C	none
NC1=NC2(CCCCC2)N(c2cccc(Cl)c2)C(N)=N1	BaF3 parental 70, Ba/F3 V617F tox 68
Cc1ccc(C(=O)NCC(=O)OCC(=O)N(CC(C)C)c2c(N)n(Cc3ccccc3)c(=O)[nH]c2=O)cc1C	none (no result: BaF3 parental, Ba/F3 V617F tox, APP transl inh, IEC-6 cytotox, KLF5 inhibitor)
Cc1c(NC(=O)c2ccc3nsnc3c2)cccc1[N+](=O)[O-]	none (no result: BaF3 parental, Ba/F3 V617F tox, APP transl inh)
Cc1ccc(-c2nc(N)c3c(-c4ccc(C)cc4)nn(C(C)(C)C)c3n2)cc1	none
CC(C)CN(C(=O)c1ccc(=O)n(C)n1)c1c(N)n(Cc2ccccc2)c(=O)[nH]c1=O	none (no result: BaF3 parental, Ba/F3 V617F tox, APP transl inh, IEC-6 cytotox, KLF5 inhibitor)
Cc1cc(C(=O)N2CCCC2)n[nH]1	none (no result: BaF3 parental, Ba/F3 V617F tox, APP transl inh)
O=C(N/N=C(\Cc1ncc[nH]1)c1ccccc1)c1ccccc1	aSyn 5UTR inh 74
CCCCC(=O)NC(c1ccccc1Cl)c1ccc2cccnc2c1O (configuration not stated)	aSyn 5UTR inh 83.4, KLF5 inhibitor 71.5 (no result: BaF3 parental, Ba/F3 V617F tox, APP transl inh)
CCOC(=O)Cc1csc(/N=C/c2c(O)n(-c3ccc(C)c(C)c3)c(=O)c3ccccc23)n1	aSyn 5UTR inh 105
CN(C)S(=O)(=O)N(CC(=O)Nc1ccc2ccccc2c1)c1ccccc1	none
O=[N+]([O-])/C=C/c1cn(Cc2ccc(F)cc2)c2ccccc12	aSyn 5UTR inh 63
Cc1ccc(OCC(O)CNC2CCCC2)c(C)c1 (configuration not stated)	none (no result: BaF3 parental, Ba/F3 V617F tox, APP transl inh)
O=C(/C=C/c1cccc([N+](=O)[O-])c1)c1ccc([N+](=O)[O-])o1	aSyn 5UTR inh 71 (no result: BaF3 parental, Ba/F3 V617F tox, APP transl inh, IEC-6 cytotox, KLF5 inhibitor)
O=C(Nc1ccc(S(=O)(=O)N2CCCCC2)cc1)c1ccc(CN2CCc3ccccc3C2)cc1	BaF3 parental 33.7, Ba/F3 V617F tox 29.9
Cc1c(C(=O)C(=O)N2c3ccc(F)cc3CCC2C)c2ccccc2n1C (configuration not stated)	APP transl inh 83, aSyn 5UTR inh 62
Cc1ccc(C(=O)N/C(=C\c2ccc(-c3ccc(Cl)cc3)o2)C(=O)NCCCN(C)C)cc1	BaF3 parental 103.8, aSyn 5UTR inh inconclusive, IEC-6 cytotox 44.1
CC1Cc2ccccc2N1c1ncnc(N)c1[N+](=O)[O-] (configuration not stated)	APP transl inh 48, aSyn 5UTR inh 69
CCOC(=O)N1CCN(S(=O)(=O)c2ccc(C(=O)NNc3nc4c(C)cc(C)cc4s3)cc2)CC1	aSyn 5UTR inh 71.4
Cc1ccc(NC(=O)Nc2ccnc(-c3cccnc3)n2)cc1	APP transl inh 83, aSyn 5UTR inh 110
COc1ccc(C(=O)NCCc2nnc(SCC(=O)Nc3ccc(Br)cc3)n2C)cc1	none
COc1cccc(-n2c(Cc3cc(=O)[nH]c(=O)[nH]3)nnc2SCC(=O)N2CCCC2)c1	none
CCCCCCCOC(=O)c1nc(Cl)c(Cl)c(N)c1Cl	none
CCOC(=O)C1CCCCN1C(=O)CCc1c(C)nc2cc(-c3ccccc3)nn2c1C (configuration not stated)	APP transl inh 51.9, aSyn 5UTR inh 75.9
Nc1ccc2oc(-c3cccc4ccccc34)nc2c1	APP transl inh 49, aSyn 5UTR inh 71
CCOc1ccccc1C(=O)NCCCCCC(=O)O	none
Oc1c(Cl)cc(Cl)cc1/C=N/Nc1ncc(Br)cn1	APP transl inh 81.0
Cc1cc(N2CCN(c3ccc([N+](=O)[O-])c4cccnc34)CC2)c2ccccc2n1	aSyn 5UTR inh 84
C/C(Cn1cnc([N+](=O)[O-])n1)=N\NC(=O)c1ccccc1F	none
Brc1ccc2[nH]c3c(N4CCc5ccccc5C4)ncnc3c2c1	none
